Screening results (PubChem BioAssay)
MEKK3 PB1 HTS: modulators (inhibitors or enhancers) of MEK5 binding to human MEKK3 PB1 domain; Q99759; bead-based flow cytometry, Alexa488-MEK5 binding to MEKK3; actives lie on both sides; 0 = blocked by unlabeled MEK5, 100 = vehicle; binding response (% of control), % at 10 µM; hit rate 1.4% among 290,000;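 active means binding response more than 3 SD above or below the average of its plate-row segment, actives on both sides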;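 further: Alexa488 bead fluorescence after subtracting the streptavidin-only scavenger bead signal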
Target sequence (Q99759 whole entry, looked up, the tested form may be a part): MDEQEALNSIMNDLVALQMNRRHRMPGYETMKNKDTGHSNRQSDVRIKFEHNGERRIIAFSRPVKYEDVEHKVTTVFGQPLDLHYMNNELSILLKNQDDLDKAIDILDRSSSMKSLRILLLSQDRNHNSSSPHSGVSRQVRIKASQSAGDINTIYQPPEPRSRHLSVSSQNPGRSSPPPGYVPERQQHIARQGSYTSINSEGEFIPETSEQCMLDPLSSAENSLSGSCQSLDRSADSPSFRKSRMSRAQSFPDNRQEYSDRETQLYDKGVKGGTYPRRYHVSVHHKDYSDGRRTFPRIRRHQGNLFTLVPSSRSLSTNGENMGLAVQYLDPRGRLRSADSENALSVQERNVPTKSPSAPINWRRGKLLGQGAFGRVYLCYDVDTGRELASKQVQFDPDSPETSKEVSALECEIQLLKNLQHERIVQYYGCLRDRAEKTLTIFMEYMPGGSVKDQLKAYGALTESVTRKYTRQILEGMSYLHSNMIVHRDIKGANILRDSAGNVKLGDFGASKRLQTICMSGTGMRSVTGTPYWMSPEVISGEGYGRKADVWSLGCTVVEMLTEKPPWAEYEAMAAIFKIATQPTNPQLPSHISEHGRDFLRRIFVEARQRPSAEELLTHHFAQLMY
MEKK2 mut-MEK5: signal of MEK5 binding to mutant human MEKK2 PB1 domain; bead flow cytometry, Alexa488-MEK5 binding to MEKK2 mutant; hit rate 0.35% among 290,000; percent response, % at 10 µM; in the data active means percent response above about 24%, passing the limit was not always enough
GRK2 inh: human GRK2 inhibition via aptamer displacement; bead flow cytometry, FAM-aptamer displacement from GRK2; inhibition of aptamer binding, % at 10 µM; hit rate 0.59% among 330,000;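 active means inhibition of aptamer binding above 40%, roughly 3 SD of noise, on plates passing a quality check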;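 further: median bead fluorescence of bound FAM aptamer so fluorescent compounds give negative values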
MEKK2 WT-MEK5: raises or lowers MEK5 binding to wildtype human MEKK2 PB1 domain; hit rate 1.1% among 290,000; binding response (% of control), % at 10 µM; bead flow cytometry, Alexa488-MEK5 binding to MEKK2 WT; actives lie on both sides; in the data active means binding response below about 67% or above about 130%
GRK2 inh confirm: human GRK2 inhibition confirmation, cherry pick 1; AID 504451; aptamer displacement, % at 10 µM; hit rate 4% among 2,000; bead-bound GRK2, FAM-aptamer displacement, flow cytometry; shares compounds with GRK2 inh;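 active means aptamer displacement above 40%, near three times the noise of non-fluorescent compounds, on plates passing quality checks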;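 further: negative values mostly reflect intrinsic compound fluorescence rather than true enhancement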
Aptamer quench 1: counter-screen for GRK2 aptamer inhibitors: fluorescent aptamer quenchers; fluorescence change (kMESF span), kMESF (no concentration beside the values); Fluorescent RNA aptamer beads, quenching, flow cytometry; active compounds read high; shares compounds with GRK2 inh; 110 tested, under 10 active; AID 504521;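 active means compounds whose bead fluorescence drops by more than 37 kMESF across the dose range, marking them as dye quenchers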
FAM quench CP1: counter-screen for GRK2 aptamer inhibitors: fluorescent aptamer quenchers; shares compounds with GRK2 inh; Carboxyfluorescein RNA aptamer on beads, flow cytometry quenching; active compounds read low; fluorescence response (% of DMSO), % at 10 µM; 2,000 tested, under 10 active; AID 504580;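 active means compounds that quench the bead-bound fluorescent RNA probe, cutting fluorescence to under half of the solvent control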;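 further: counterscreen run without GRK2 so only probe quenching by compound is measured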
GRK2 confirm 2: human GRK2 inhibition confirmation, cherry pick 2 | shares compounds with GRK2 inh | bead-bound GRK2, FAM-aptamer displacement, flow cytometry | inhibition of aptamer binding, % at 10 µM | 360 tested, under 10 active | AID 504782;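 active means inhibition of aptamer binding above 40%, about triple the noise seen with nonglowing compounds, on plates passing quality control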;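 further: negative values mostly come from compounds that fluoresce themselves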
FAM quench SP: aptamer fluorescence quenching in GRK2 counter-screen; shares compounds with GRK2 inh; carboxyfluorescein RNA aptamer beads, flow cytometry quenching; active compounds read low; fluorescence response vs DMSO, % at 10 µM; 360 tested, under 10 active; AID 588494;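 active means response vs DMSO under 50%, meaning signal dropped by over half, treated as fluorescence quencher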;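 further: labelled aptamer on streptavidin beads without GRK2 as a quench counter-screen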
FAM quench DR: counter-screen for GRK2 aptamer binding inhibitors: aptamer fluorescence quenching. 35 tested, under 10 active. shares compounds with GRK2 inh. AID 588496. fluorescence ratio to DMSO, % at 11.1 µM. Bead-bound FAM RNA aptamer fluorescence quenching, flow cytometry; active compounds read low;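 active means compounds that dim the fluorescent label, raw bead signal shifting by over 33 units between lowest and highest dose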
Each line names hits and unclear results; the compound was inactive in the other large screens (follow-up assays come after a bar, where shown); [ ] = dose if it differs, or a comment. Shown are actives, neighbours in structure and some others; about 2.5% of the full set was active somewhere.

O=C1N=C(N2CCC(Cc3ccccc3)CC2)S/C1=C/c1cn[nH]c1-c1ccccc1	none
Cc1ccc(S(=O)(=O)Nc2cccc(C(=O)NCC(c3ccco3)N3CCCC3)c2)cc1F (stereo not drawn)	none (no result: MEKK3 PB1 HTS, MEKK2 mut-MEK5, MEKK2 WT-MEK5)
COc1cccc(COC(=O)C2CC(=O)N(Cc3ccco3)C2)c1OC (stereo not drawn)	none
Cc1ccc2cc(C3C(C#N)=C(N)Oc4c3ccc3cccnc43)c(=O)[nH]c2c1 (stereo not drawn)	GRK2 inh 97 | GRK2 inh confirm inactive | FAM quench CP1 inactive
CSc1nc2ncc3c(n2n1)CC1c2ccccc2CCN1C3=O (stereo not drawn)	none
CCCCc1nnc(NC(=O)CCS(=O)(=O)c2ccc(Cl)cc2)s1	none (no result: MEKK3 PB1 HTS, MEKK2 mut-MEK5, MEKK2 WT-MEK5) | GRK2 inh confirm inactive | FAM quench CP1 inactive
C=CCn1c(CNC(=O)c2ccco2)nnc1SCC(=O)c1ccccc1	GRK2 inh 80 | GRK2 inh confirm inactive | FAM quench CP1 inactive
C=CCOc1ccc(C(c2c(C(=O)O)[nH]c3ccccc23)c2c(C(=O)O)[nH]c3ccccc23)cc1	GRK2 inh 79 | GRK2 inh confirm inactive | FAM quench CP1 inactive
Cc1ccc(S(=O)(=O)N(Cc2cc3ccccc3[nH]c2=O)c2cccc(C)c2)cc1	none
CCN1/C(=C/c2ccc3cc(C)ccc3[n+]2CC)Sc2ccc3sccc3c21	GRK2 inh 84 (no result: MEKK3 PB1 HTS, MEKK2 mut-MEK5, MEKK2 WT-MEK5) | GRK2 inh confirm 89 | Aptamer quench 1 67 | FAM quench CP1 inactive
O=C(C(Cl)c1ccccc1)N1CCCC1 (stereo not drawn)	none
Cc1ccc2nc(-c3cccc(NS(C)(=O)=O)c3)cc(-c3ccccc3)c2c1	none
CCC1SC2=NC(C)=C(C(=O)OCC(C)C)C(/C=C/c3ccccc3OC)N2C1=O (stereo not drawn)	none
CC1CCN(S(=O)(=O)c2ccc(C(=O)OC(C)C(=O)NC3CCCCC3C)cc2)CC1 (stereo not drawn)	none | GRK2 inh confirm inactive | FAM quench CP1 inactive
Cc1ccc(S(=O)(=O)Nc2nc3ccccc3nc2NCC2CCCO2)cc1 (stereo not drawn)	none
OC(COc1ccc(OCC(O)CN2CCCCC2)cc1)CN1CCCCC1 (stereo not drawn)	none (no result: GRK2 inh)
CCCS(=O)(=O)c1c(S(=O)(=O)CCC)c2ccc(C(C)=O)cn2c1C(=O)OC	none
CN(C)C(=O)CCc1ccc2c3c([nH]c2c1)[C@]1(CCC2CCCC2)[C@@H](C(=O)N2CCOCC2)C[C@H](CC(=O)NC(C)(C)C)C(=O)N1CC3	none (no result: MEKK3 PB1 HTS, MEKK2 mut-MEK5, MEKK2 WT-MEK5)
O=C(O)CCNc1cc(N2CCN(C(=O)c3ccco3)CC2)c2noc3c2c1C(=O)c1ccccc1-3	MEKK3 PB1 HTS 63.0[inhibitor], GRK2 inh 83.0, MEKK2 WT-MEK5 48.0[inhibitor] | GRK2 inh confirm inactive | FAM quench CP1 inactive
Cc1cccc(N2CCN(C(=O)CCS(=O)(=O)c3ccc(Br)cc3)CC2C)c1 (stereo not drawn)	GRK2 inh 78 | GRK2 inh confirm 57 | Aptamer quench 1 inactive | FAM quench CP1 inactive | FAM quench DR inactive
COCCOC(=O)C1=C(C)N=C2SCCC(=O)N2C1c1cccs1 (stereo not drawn)	GRK2 inh 81 | GRK2 inh confirm inactive | FAM quench CP1 inactive
CCN1CCN(CCCOc2ccc(-c3ccccc3)cc2)CC1	none | GRK2 inh confirm inactive | FAM quench CP1 inactive
COc1ccc(N2CCN(C(=O)CCCOc3cc(=O)n(C)c4ccccc34)CC2)cc1	GRK2 inh 56 | GRK2 inh confirm inactive | FAM quench CP1 inactive
CN(C)CCCN(C(=O)c1ccc(Br)s1)c1nc2cc3c(cc2s1)OCCO3	none (no result: MEKK3 PB1 HTS, MEKK2 mut-MEK5, MEKK2 WT-MEK5)
COc1ccc(OC)c2nc(-c3ccc4c(c3)OCO4)ccc12	GRK2 inh 42 | GRK2 confirm 2 inactive | FAM quench SP inactive
O=C(O)c1cc(-c2ccc(/C=C3\NC(=O)N(c4ccccc4)C3=O)o2)ccc1Cl	GRK2 inh 86 | GRK2 inh confirm inactive | FAM quench CP1 inactive
O=C(O)/C=C/C(=O)Nc1ccc(Cc2ccc(NC(=O)/C=C/C(=O)O)cc2)cc1	none | GRK2 inh confirm inactive | FAM quench CP1 inactive
NC(=S)N/N=C\c1c(OCc2ccccc2Cl)ccc2ccccc12	none
